Rows were chosen to be rich in hits. Some 21% of all compounds tested hit in one or more screens of this group.
Pf growth 96h = P. falciparum growth inhibition at 96 hours. P. falciparum luciferase reporter growth, 96 h. Potency, µM (top dose mostly 28.7 µM), for inactives: at the highest dose activity change, negative = inhibition, hits mostly inhibitors. 6.9% of 320,000 active; also: potency is read from the fitted curve at half-maximal effect; % is scaled to controls: 0 for no effect and ±100 for the full control effect
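Luminescence readout: decreased luciferase signal marks inhibited growth of reporter-expressing P. falciparum in infected red cells (2% hematocrit, 0.05% parasitemia final), exposed to compound two generations (96 h, 37 C, 5% CO2).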
Pf growth 48h = inhibits P. falciparum growth in the first generation, 48 h. P. falciparum luciferase growth in erythrocytes, 48 h. Potency, µM (top dose mostly 28.7 µM), without a hit: at the top dose activity change, negative = inhibition, hits mostly inhibitors. 5.9% of 310,000 active; also: potency is read from the fitted curve at half-maximal effect; % is scaled to controls: 0 for no effect and ±100 for the full control effect
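Here the parasites carry a stable luciferase gene and grow inside erythrocytes in Albumax-based RPMI medium with compound for one erythrocytic cycle. Activity is scored as loss of luminescent signal.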
Shiga inhibitor = Shiga toxin inhibition. Vero cells, Shiga toxin protein synthesis inhibition reporter. inhibition, % at 38.7 µM. 9.2% of 290,000 active. AID 2315; in the data active = inhibition mostly above about 28%, no sharp cut-off; inactive = mostly below about 43%; also: 0% is about no effect
NS1 inh = influenza NS1 inhibition. 0.4% of 270,000 active. Potency, µM (titrated, usually from 46.1 µM), without a hit: at the top dose activity, positive = more growth. AID 2326; calls by dose curve; also: potency is read from the fitted curve at half-maximal effect; actives are rising curves; nearly all actives have a fitted effect of over 50% in size
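Recovery from NS1-induced slow growth read by OD600 in budding yeast switched to galactose assay medium (pH 6.0, -URA) at 1:100 dilution. Compound 23 nl per well; the matching strain lacking NS1 serves as control.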
CHX counter = counter-screen hit for Shiga toxin inhibitors, cycloheximide; cell reporter, cycloheximide protein synthesis inhibition counterscreen; max response, %; 12% of 300,000 active; AID 2314; in the data active = max response mostly above about 13%, no sharp cut-off; inactive = mostly below about 14%; also: read at 38.3 µM for the half of the compounds with a filed dose; 0% is about no effect
Starred values were filed as active, the others as inactive; ? = inconclusive; / = no result shown; [ ] = dose if it differs, or a comment. Unless noted, calls follow the shape of the dose curve; as a rule, active = well fitted inhibition curve with a large enough effect; inconclusive = small, poorly fitted or top-dose-only effect, or another doubt; inactive = no such curve, though single readings can be large or run the other way.

SMILES	Pf growth 96h	Pf growth 48h	Shiga inhibitor	NS1 inh	CHX counter
O=C(/C=C/c1ccccc1)NCCSCc1ccccc1	-6%	?	44*	-62%	31
Cc1ccc(N(CC(O)CN2C(=O)NC(C)(C)C2=O)S(=O)(=O)c2ccc([N+](=O)[O-])cc2)cc1 (stereo unspecified)	?	8%	6	6%	5
O=C(CSc1cn[nH]n1)Nc1ccccc1F	4%	23%	/	/	/
CCN(CC)S(=O)(=O)c1cc(NC(=O)c2ccc(Br)s2)ccc1C	15µM*	?	77*	12%	64*
CCCC(=O)Nc1ccc(C(=O)NNC(=S)NC(=O)c2ccc(Br)o2)cc1	268%[5.75 µM]	89%[5.75 µM]	14	/	-1
S=C(NCCCCNC(=S)NCc1ccccc1)NCc1ccccc1	-30%	?	-14	12%	4
Cc1nnc(NC(=O)CSc2ccc3nnc(-c4ccccn4)n3n2)s1	?	?	-6	/	-3
CC(C)(C)C(=O)NC(=S)NCCc1ccccc1	-3%	45%	90*	-46%	39*
Cc1sc2ncnc(N3CCC(C(=O)N(CC(C)C)c4nc5ccccc5s4)CC3)c2c1C	3.7µM*	?	/	/	/
Cc1ccc(CNC(=O)CCC2CCCN(Cc3cccc4cccnc34)C2)o1 (stereo unspecified)	?	22%	-6	8%	5
FC(F)(F)c1cnc(N2CCCN(C(=S)Nc3ccccc3)CC2)c(Cl)c1	1.9µM*	1.7µM*	19	3%	1
O=C(COc1ccc2ccccc2c1)N1CCNCC1	25%	72%	52*	3%	12*
Cc1ccccc1OCC(=O)OCC(=O)c1c[nH]c2ccccc12	?	-9%	/	/	/
CCN(CC)C(=O)Oc1ccc2cc(Br)ccc2c1	237%	114%	123*	-4%	28*
Cc1ccc(C(=O)CNc2cccc([N+](=O)[O-])c2)cc1	12%	62%	90*	/	38*
CC(CN1CCN(C)CC1)OC(=O)c1cccc(Cl)c1 (stereo unspecified)	47%	6%	52*	?	17*
O=C(CCN1N=C(c2ccccc2)CCC1=O)NCC1CCCO1 (stereo unspecified)	3.7µM*	13%	-7	7%	-3
CC1(C)CC(CCN(Cc2ccccc2)C(=O)c2ccco2)(c2ccccc2)CCO1 (stereo unspecified)	1.9µM*	?	-8	-24%	-2
c1ccc(CSc2nnc(-c3ccco3)n2Cc2ccco2)cc1	?	?	32	-62%	37*
O=C1NC(=O)[C@]2(Cc3ccccc3N3CCN(c4ccccc4)CC32)C(=O)N1Cc1ccccc1 (stereo partly specified)	9.3µM*	?	54*	-44%	30*
CCOC(=O)c1sc2ccc(S(=O)(=O)N3CC(C)CC(C)C3)cc2c1N (stereo unspecified)	?	-17%	-18	5%	-6
CC(C)C(=O)Nc1ccc(NC(=O)c2cccc(F)c2)cn1	-8%	99%	76*	?	22*
O=C(CSc1nc(-c2ccccc2)c(-c2ccccc2)[nH]1)NCCN1C(=O)CSC1=O	35%	17%	26	-7%	-3
CCc1ccc(CNc2ccc3c(c2)ncn3CC)cc1	-20%	11%	86*	-5%	53*
O=C(Cc1ccccc1)N/N=C/c1ccc(OC(=O)/C=C\c2ccco2)cc1	-20%	7%	49*	0%	29*
SMILES	Pf growth 96h	Pf growth 48h	Shiga inhibitor	NS1 inh	CHX counter
COc1ccccc1Nc1nc(N)nc(CSc2nnc(C)s2)n1	24%	8%	11	-12%	1
Cc1ccc(Nc2cc(=O)[nH]c(=O)[nH]2)cc1C	26%	?	-9	/	-2
COc1cc(/C=N/Nc2ccccn2)ccc1O	28%	90%	74*	0%	49*
O=C(CNc1cccc2ccccc12)N/N=C/c1ccccn1	0%	?	20	-6%	15
COc1ccc(OC)c(NC(=O)c2cc3ccccc3o2)c1	-6%	43%	93	-11%	27*
COC(=O)[C@H](CCSC)NC(=O)Nc1ccc(S(N)(=O)=O)cc1	63%	?	4	8%	-2
CC(C)Oc1ccc(C2CC(=O)NC2=O)cc1 (stereo unspecified)	4.1µM*	24%	-11	12%	12
COc1cccc(NC(=O)C2C3CCC4C(CCC32)C4(Cl)Cl)c1 (stereo unspecified)	-12%	-24%	40	-5%	15*
O=C(Nc1ccncc1)Nc1ccc(Br)cc1Cl	11%	?	-3	-10%	12
O=C(NCC1CCCO1)c1onc(CSc2ccccc2F)c1C(=O)O (stereo unspecified)	0%	-5%	4	15%	-2
COC(=O)c1ccc(NC(=O)Nc2ccc(F)cc2)cc1	?	?	107*	-117%	26*
Cc1cc(NC(=O)c2ccc3[nH]c(C)c(C)c3c2)ccn1	2.6µM*	2.6µM*	52*	5%	34
COc1ccccc1CCNC(=O)C(=O)NCC1OCCN1S(=O)(=O)c1ccc(OC)c(OC)c1 (stereo unspecified)	?	?	-3	4%	1
Cc1cccc(C)c1NC(=O)CSc1nnc(-c2ccncc2)n1Cc1ccco1	13%	/	-20	-1%	-4
CC(O)CCCCn1c(=O)c2c(ncn2C)n(C)c1=O (stereo unspecified)	-3%	-4%	/	/	/
COC(=O)c1sc(-c2ccccc2)cc1NC(C)=O	56%	-2%	-15	/	6
COc1ccc(NC(=O)c2nc[nH]c2C(=O)N[C@@H](CC(C)C)C(=O)OC(C)(C)C)cc1	?	10µM*	-1	-61%	-4
Cc1ccc(Nc2c(-c3ccccn3)nc3cccc(C)n23)cc1	?	?	1	/	-5
Cc1cc(C)cc(OCC(=O)OCC(=O)N(C)CC(=O)Nc2ccc(F)cc2)c1	?	1%	/	/	/
Cc1ccc(S(=O)(=O)/N=c2\scc(C)n2C)cc1	-23%	-22%	/	/	/
O=C(Nc1ccc2nc3n(c(=O)c2c1)CCCCC3)C(=O)N1CCN(c2ccccc2)CC1	?	1.3µM*	-3	1%	1
COCCN(C(=O)CSc1nnc(-c2ccccc2F)o1)c1c(N)n(CC(C)C)c(=O)[nH]c1=O	-16%	?	/	/	/
CC(=O)c1cnc2nc(SCc3ccccc3C)nn2c1C	8%	58%	21	-18%	18*
Cc1nnc2ccc(-c3ccc(NS(=O)(=O)c4ccc(Cl)s4)cc3)nn12	-66%	?	/	/	/
COCC(=O)Nc1ccccc1C(=O)Nc1ccc(OC)cc1	24%	92%	51*	-1%	22*
S=C(N/N=C/c1ccccc1Cl)Nc1ccccc1	?	?	122*	30%	54*
Cc1ccnc(SCC(=O)Nc2cc(C)on2)n1	-13%	16%	-26	8%	-3

High-throughput results: PubChem BioAssay, National Center for Advancing Translational Sciences (NCATS)
